Test results from PubChem BioAssay (Tox21).
Records with an inconclusive call do not appear. Where a call stands in place of a potency, no number is given. Active and inactive are the calls of the source. Calls come from the whole dose curve; as a rule, active = well fitted curve in the direction sought with a large enough effect in the repeat runs; inconclusive = weak or mixed curves; inactive = no such curve, though single readings can be large; an effect the other way counts as inactive or inconclusive.

Assay: A CellTox Green Cytotoxicity Assay to monitor cytotoxicity in HEK293 cells - 8 hour (AID 1224884); note: nearly all actives have a fitted effect of over 35% in size; note: potency is the fitted concentration of half-maximal effect
Settings: CellTox Green fluorescence; series mostly up to 76.8 µM
How it was run: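 Cells (HEK293, 600/well) and dye reagent are dispensed together. After 5 h at 37 C, 23 nL compound is pinned in. Plates stay at 37 C for 40 h with fluorescence read at 0h, 8h, 16h, 24h, 32h and 40h.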

Compound | Potency
NC(=O)CCCCC1CCSS1 (stereo not given) | inactive
CC(C)COC(=O)c1ccccc1O | inactive
C1C2OC2C2C1C1CC2C2OC12 (stereo not given) | inactive
CC12CCC(CC1=O)C2(C)C (stereo not given) | inactive
CCCc1ccccc1O | inactive
Fc1ccccc1-c1ccccc1 | inactive
CN(C)C(=O)C(CCN1CCC(O)(c2ccc(Cl)cc2)CC1)(c1ccccc1)c1ccccc1 | inactive
CN1[C@@H]2CC[C@H]1CC(NC(=O)n1c(=O)[nH]c3ccccc31)C2 (stereo not given in full) | inactive
C=C(C)[C@@H]1CCC2=CC(=O)C[C@@H](C)[C@]2(C)C1 | inactive
Cc1nc(-c2ccc(OCC(C)C)c(C#N)c2)sc1C(=O)O | inactive
[O-][N+](=Nc1ccccc1)c1ccccc1 | inactive
c1ccc(CCCc2ccccn2)cc1 | inactive
Cc1ccccc1C(=O)O | inactive
NC(=O)c1ncn([C@@H]2O[C@H](CO)[C@@H](O)[C@H]2O)c1O | 23.9 µM (active)
C[C@H]1O[C@@H](n2cc(F)c(=O)[nH]c2=O)[C@H](O)[C@@H]1O | inactive
CCCCOCC(C)OCC(C)O (stereo not given) | inactive
CC(C)c1cccc(C(C)C)c1N | inactive
NC(N)=NS(=O)(=O)c1ccc(N)cc1 | inactive
CC(C)(C)CC(C)(C)N | inactive
CC/C=C\CCCCO | inactive
CCO[Si](C)(OCC)OCC | inactive
COc1cc(CCC(C)=O)ccc1O | inactive
CC1(C)SC(C)(C)SC(C)(C)S1 | inactive
Nc1nc(F)nc2c1ncn2[C@@H]1O[C@H](CO)[C@@H](O)[C@@H]1O | inactive
CC1=CC(C)C(C=O)C(C)C1 (stereo not given) | inactive
O=C(O)Cc1cc(I)c(Oc2cc(I)c(O)c(I)c2)c(I)c1 | inactive
CC1CCN(CCCC(=O)c2ccc(F)cc2)CC1 | inactive

Assay: qHTS RealTime-Glo MT Cell Viability Assay in HepG2 cells - 16 hour (AID 1224885); note: nearly all actives have a fitted effect of over 50% in size
Settings: RealTime-Glo luminescence; series mostly up to 76.8 µM
How it was run: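 Compound treatment began 5 h after plating HepG2 cells (600/well) with NanoLuc luciferase and prosubstrate. Plates stayed at 37 C for 40 h; luminescence was captured at six time points, 0 h through 40 h.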

Compound | outcome
O=C(O)c1ccccc1S | inactive
NC(=O)CCCCC1CCSS1 (stereo not given) | inactive
CCN(CC)C(=O)c1ccc(O)c(OC)c1 | inactive
CC(C)COC(=O)c1ccccc1O | inactive
C1C2OC2C2C1C1CC2C2OC12 (stereo not given) | inactive
CC12CCC(CC1=O)C2(C)C (stereo not given) | inactive
CCCc1ccccc1O | inactive
Nc1ncnc2c1ncn2Cc1c(F)cccc1Cl | inactive
Fc1ccccc1-c1ccccc1 | inactive
CN1[C@@H]2CC[C@H]1CC(NC(=O)n1c(=O)[nH]c3ccccc31)C2 (stereo not given in full) | inactive
COC(=O)[C@H]1[C@H]2C[C@@H]3c4[nH]c5cc(OC)ccc5c4CCN3C[C@H]2C[C@@H](OC(=O)COc2ccc(OC)cc2)[C@@H]1OC | inactive
C=C(C)[C@@H]1CCC2=CC(=O)C[C@@H](C)[C@]2(C)C1 | inactive
Cc1nc(-c2ccc(OCC(C)C)c(C#N)c2)sc1C(=O)O | inactive
[O-][N+](=Nc1ccccc1)c1ccccc1 | inactive
c1ccc(CCCc2ccccn2)cc1 | inactive
CC(C)CCOC(=O)CC(C)C | inactive
Cc1ccccc1C(=O)O | inactive
CCCCCCCCCCCCCCCCCCOCC(O)CO (stereo not given) | inactive
C=C(C)C(=O)NCCC[N+](C)(C)C | inactive

Compound | outcome
CCCCc1ccc2cccc(S(=O)(=O)O)c2c1 | inactive
NC(=O)c1ncn([C@@H]2O[C@H](CO)[C@@H](O)[C@H]2O)c1O | inactive
C[C@H]1O[C@@H](n2cc(F)c(=O)[nH]c2=O)[C@H](O)[C@@H]1O | inactive
CCCCOCC(C)OCC(C)O (stereo not given) | inactive
NC(=O)Nc1nc2ccccc2[nH]1 | inactive
CC(C)c1cccc(C(C)C)c1N | inactive
NC(N)=NS(=O)(=O)c1ccc(N)cc1 | inactive
CC(C)(C)CC(C)(C)N | inactive
CC/C=C\CCCCO | inactive
CCO[Si](C)(OCC)OCC | inactive
COc1cc(CCC(C)=O)ccc1O | inactive
CC1(C)SC(C)(C)SC(C)(C)S1 | inactive
Nc1nc(F)nc2c1ncn2[C@@H]1O[C@H](CO)[C@@H](O)[C@@H]1O | inactive
C=C(C)C(=O)NCCCN(C)C | inactive
CC1=CC(C)C(C=O)C(C)C1 (stereo not given) | inactive
O=C(O)Cc1cc(I)c(Oc2cc(I)c(O)c(I)c2)c(I)c1 | inactive
CC1CCN(CCCC(=O)c2ccc(F)cc2)CC1 | inactive
COc1cccc(Br)c1 | inactive

Assay: qHTS RealTime-Glo MT Cell Viability Assay in HEK293 cells - 24 hour (AID 1224886); note: nearly all actives have a fitted effect of over 50% in size; note: potency is the fitted concentration of half-maximal effect
Settings: RealTime-Glo luminescence; series mostly up to 76.8 µM
How it was run: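 Quantitative high-throughput screen of the Tox21 10K library in HEK293: cells and RealTime-Glo reagents plated together, compound added at 5 h, luminescence monitored through 40 h at 37 C.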

Compound | Potency
NC(=O)CCCCC1CCSS1 (stereo not given) | inactive
CCN(CC)C(=O)c1ccc(O)c(OC)c1 | inactive
CC(C)COC(=O)c1ccccc1O | inactive
C1C2OC2C2C1C1CC2C2OC12 (stereo not given) | inactive
CC12CCC(CC1=O)C2(C)C (stereo not given) | inactive
CCCc1ccccc1O | inactive
CN(C)C(=O)C(CCN1CCC(O)(c2ccc(Cl)cc2)CC1)(c1ccccc1)c1ccccc1 | 9.52 µM (active)
CN1[C@@H]2CC[C@H]1CC(NC(=O)n1c(=O)[nH]c3ccccc31)C2 (stereo not given in full) | inactive
COC(=O)[C@H]1[C@H]2C[C@@H]3c4[nH]c5cc(OC)ccc5c4CCN3C[C@H]2C[C@@H](OC(=O)COc2ccc(OC)cc2)[C@@H]1OC | inactive
C=C(C)[C@@H]1CCC2=CC(=O)C[C@@H](C)[C@]2(C)C1 | inactive
Cc1nc(-c2ccc(OCC(C)C)c(C#N)c2)sc1C(=O)O | inactive
CCCCCCCCCCCCCCCCCCOCC(O)CO (stereo not given) | inactive
C=C(C)C(=O)NCCC[N+](C)(C)C | inactive
CCCCc1ccc2cccc(S(=O)(=O)O)c2c1 | inactive
NC(=O)c1ncn([C@@H]2O[C@H](CO)[C@@H](O)[C@H]2O)c1O | inactive
C[C@H]1O[C@@H](n2cc(F)c(=O)[nH]c2=O)[C@H](O)[C@@H]1O | inactive
NC(=O)Nc1nc2ccccc2[nH]1 | inactive
CC(C)c1cccc(C(C)C)c1N | inactive
NC(N)=NS(=O)(=O)c1ccc(N)cc1 | inactive
CC(C)(C)CC(C)(C)N | inactive
COc1cc(CCC(C)=O)ccc1O | inactive
Nc1nc(F)nc2c1ncn2[C@@H]1O[C@H](CO)[C@@H](O)[C@@H]1O | inactive
CC1=CC(C)C(C=O)C(C)C1 (stereo not given) | inactive
O=C(O)Cc1cc(I)c(Oc2cc(I)c(O)c(I)c2)c(I)c1 | inactive
CC1CCN(CCCC(=O)c2ccc(F)cc2)CC1 | inactive
COc1cccc(Br)c1 | inactive
